# Reference: the supplement of paper PMC7156485
# ± gives the standard deviation of the averaged measurements.
# System: TDF
# Test: cell number relative to DMSO (% of DMSO); higher = more cells (less growth inhibition / toxicity)
# Details: concentration: 10 µM; 24 h
# Method in brief: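 Six fields per well were imaged at ×10 after the cells were fixed in 3.7% formaldehyde and stained with a rabbit anti-H1.0 antibody, an AlexaFluor 647 secondary and DAPI. The HCC1569 and TDF cells had been plated at 800 per well in 384-well plates (RPMI, 10% FBS) and treated in triplicate with compounds at 10 µM for 24 h at 37 °C. The values are the median of replicates of H1.0 nuclear intensity or cell number, as percent of the plate control. Smoothing for positional effects was applied to HCC1569 data.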
# 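Note: TDF denotes transformed human dermal fibroblasts of mesenchymal origin.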
row,Compound,cell number
1,CCCCCC=CCC=CCC=CC=CC1CCCC(=O)O1 (racemic),97
2,"CC(CC(c1ccccc1)c1ccccc1)NC(C)(C)C.Cl (stereo not given) [N-(tert-butyl)-4,4-diphenyl-2-butanamine hydrochloride]",97.5
3,CCc1cc(CCC2(C3CCCC3)CC(O)=C(Cc3nc4nc(C)cc(C)n4n3)C(=O)O2)cc(CC)n1 (stereo not given),106
4,CC(C)(CN1C(=O)C(Cl)=C(Cl)C1=O)CN1C(=O)C(Cl)=C(Cl)C1=O,101
5,Cl.Cl.N=C(N)c1ccc(N)cc1 [4-Aminobenzamidine dihydrochloride],102
6,CC12CC3CC(C)(C1)CC(N)(C3)C2.Cl [Memantine hydrochloride],96
7,O=C1c2ccccc2-c2n[nH]c3cccc1c23,107
8,O=C(NC1CCNCC1)c1[nH]ncc1NC(=O)c1c(Cl)cccc1Cl,31.9
9,NC(=O)c1ccc(-c2nc(-c3ccc4c(c3)OCO4)c(-c3ccccn3)[nH]2)cc1,106
10,CC12CCC(=O)C=C1CCC1C2C(O)CC2(C)C1CCC2(O)C(=O)COC(=O)CCC(=O)[O-].[Na+] (stereo not given) [Hydrocortisone 21-hemisuccinate sodium],99.5
11,Nc1ccc(C(=O)O)c(O)c1 [4-Aminosalicylic acid],98.2
12,"Cl.Cl.Cl.NCCC1CCCC(CCN)N1 (stereo not given) [MDL 26,630 trihydrochloride]",105
13,OCC(CO)(CO)NCC(O)Cn1c2ccc(Cl)cc2c2cc(Cl)ccc21 (stereo not given),76.8
14,O=c1[nH]c(=O)c2nc3ccccc3nc2[nH]1 [Alloxazine],91.6
15,COc1cc2nc(N3CCN(C(=O)C4CCCO4)CC3)nc(N)c2cc1OC (stereo not given) [Terazosin],87.9
16,NCC1OC(OC2C(CO)OC(OC3C(O)C(N)CC(N)C3OC3OC(CN)C(O)C(O)C3N)C2O)C(N)C(O)C1O (stereo not given) [Neomycin],93.4 ± 5.1
17,CC(C)C1NC(=O)C(CCCCN)NC(=O)C(Cc2c[nH]c3ccccc23)NC(=O)C(Cc2ccc(O)cc2)NC(=O)C(C)N(C)C(=O)C(Cc2ccccc2)NC1=O (stereo not given) [Seglitide],98.2
18,CCCCN1CCC(n2c(=O)[nH]c3ccccc32)CC1.O=C(O)C(=O)O [NS 521 oxalate],102
19,COc1ccc(CCN(C)CCCC(C#N)(c2cc(OC)c(OC)c(OC)c2)C(C)C)cc1OC.Cl (racemic),109
20,O=c1[nH]c(=O)n(C2CCCO2)cc1F (stereo not given) [Ftorafur],102
21,O=C(O)CN(CCN(CC(=O)O)CC(=O)O)CCN(CC(=O)O)CC(=O)O [Diethylenetriaminepentaacetic acid],104
22,CCCCCCCCC=CCCCCCCCCOCC(COP(=O)([O-])OCC[N+](C)(C)C)OC(C)=O (stereo not given),114
23,Nc1ccc(O)c(C(=O)O)c1 [5-Aminosalicylic acid],103
24,Cc1nc(Nc2ncc(C(=O)Nc3c(C)cccc3Cl)s2)cc(N2CCN(CCO)CC2)n1 [Dasatinib],93.4
25,CCCCCC(O)C=CC=CCCCCCCCC(=O)O (stereo not given),97.2
26,"CCCCCCCCCCCCCCC[C@@H](O)[C@@H](N)CO [(2S,3R)-2-amino-1,3-octadecanediol]",39.4
27,Cc1cn2cc(C(=O)N(C)CCO)cc(N[C@@H]3CCOc4cccc(C)c43)c2n1,104
28,COc1cc2c(c(OC)c1OC)-c1c(cc(OC)c(OC)c1OC)CC(C)C(C)C2 (stereo not drawn) [R(+)-Schisandrin A],103
29,CON(C)C(=O)[C@H](O)[C@H](Cc1ccccc1)NC(=O)c1cc2cc(Cl)ccc2[nH]1,110
30,Nc1ccc(S(=O)(=O)Nc2ccnn2-c2ccccc2)cc1 [Sulfaphenazole],113
